Data published in PubChem BioAssay (NCI).
The panel holds about 83,000 compounds, 20% with a hit somewhere; the sample as a whole holds those more often.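 Treatment: one concentration, 48 hours, 96-well format. Scoring: percent growth, with anything below 10 considered active.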 Unmarked numbers belong to inactive results. Active and inactive are the calls of the source.

Each molecule was assayed on LOX IMVI melanoma (assay: NCI-60 one-dose screen, 48 h (100 = growth as untreated, 0 = no growth, -100 = all killed)). Conditions: 10 µM.
`CSc1cc(SC)ncn1` gave a growth of 105%.
Molecule `CCOC(=O)CNC(=O)CCCCSc1ncnc2nc[nH]c12` has a growth of 102%.
`COc1ccc(OC)c(/C=C/c2nc(SCc3ccccc3)n(-c3ccc(Cl)cc3)n2)c1` was tested, and the growth was 32.4%.
With `c1ccc(C(NC2CC3CCC2C3)c2ccccc2)cc1` (stereo not drawn) the growth was 95.3%.
With `CN1CCC2(CC1)NC(=O)c1c(c3ccc(Cl)c(Cl)c3n1C)C2C#N` (stereo not drawn) the growth was 76.6%.
`O=[N+]([O-])c1cccc(N=Cc2ccc3c(c2)OCO3)c1` gave a growth of 91.4%.
`Nc1cc2c(cc1Cl)-c1ccc([N+](=O)[O-])cc1/C2=N\O` was tested, and the growth was 53.8%.
Molecule `COc1ccc(OC)c2c1C(=O)CC2C` (stereo not drawn) has a growth of 100%.
Work on `N#CSCC1CC(O)(c2ccccc2)CC(c2ccc(Cl)cc2)O1` (stereo not drawn) yielded a growth of 13.1%.
`CCOC(=O)C1CCc2c(ccc3ccccc23)N1CCC#N` (stereo not drawn) gave a growth of 85.7%.
`Fc1ccc(-c2nnc(-c3c(-c4ccc(F)cc4)nc4ccccn34)o2)cc1` was tested, and the growth was 65.4%.
`O=C1/C(=C/c2ccc(Cl)cc2)SC(=Nc2ccc(Cl)cc2)N1Cc1nc2ccccc2[nH]1` was tested, and the growth was 78%.
With `CO/N=C(/C(=O)NC1C(=O)N2C(C(=O)O)=C(COC(N)=O)CSC12)c1ccco1` (stereo not drawn) the growth was 102%.
`COc1ccc(C2CC(c3ccc(N(C)C)cc3)=NN2c2ccc(S(N)(=O)=O)cc2)cc1` (stereo not drawn) was tested, and the growth was 54.9%.
For `CN(C)CCNC(=O)c1cccn2c(=O)c3cc4ccccc4cc3nc12`, the growth was 1.07% (active).
In the case of `Oc1[nH]c2ccc(Cl)cc2c1/C=c1/ccc2c(c1)N=C(c1cccs1)N=2`, the growth is reported as 42.5%.
For `Nc1ccc2c(c1)Cc1cc(N)c(Br)cc1-2`, the growth was 96.8%.
In the case of `Cc1ccc(Nc2nnc(-c3cc(-c4ccncc4)n(-c4ccccc4)n3)s2)cc1`, the growth is reported as 58.5%.
In the case of `O=C(N/N=C\c1cc(Cl)ccc1[N+](=O)[O-])c1ccco1`, the growth is reported as 103%.
`COc1ccc2c(c1)sc1nc(-c3ccccc3)c(-c3ccsc3)n12` gave a growth of 40.3%.
`O=C(N/N=C/c1ccccc1O)C(O)(c1ccccc1)c1ccccc1` showed a growth of 25.7%.
In the case of `CCCCCCCCCCCCC1C/C=C\CCCC(=O)O1` (stereo not drawn), the growth is reported as 113%.
For `O=C(Nc1cccc(Br)c1)c1cc(=O)[nH]c2ccccc12`, the growth was 89.3%.
`CC(C)=CCc1ccc(O)c(=O)cc1C(C)C` was tested, and the growth was 22%.
`Cc1occc1-c1nnc(SCC(=O)c2ccc(NC(=O)CC(C)C)cc2)o1` was tested, and the growth was 105%.
With `CC(C)=NNc1ncnc2c1ncn2C1OC(CO)C(O)C1O` (stereo not drawn) the growth was 7.06% (active).
`CCCCCCCCCCCCCC[n+]1ccc(C(N)=O)cc1` was tested, and the growth was -48.9% (active).
Work on `COc1ccc(Cl)cc1C(=O)Nc1nc2ccc(Cl)cc2s1` yielded a growth of 81.2%.
`O=C(CSSCC(=O)c1ccc(Cl)cc1)c1ccc(Cl)cc1` gave a growth of 40.7%.
In the case of `O=[P@@]1(c2ccccc2)O[C@H](COCc2ccccc2)[C@@H](OCc2ccccc2)[C@H](OCc2ccccc2)[C@H]1O`, the growth is reported as 95.7%.
In the case of `Nc1ncn([C@@H]2O[C@H](CO)[C@@H](O)[C@H]2O)c(=O)n1`, the growth is reported as -9.93% (active).
`CCCCOC(=O)Oc1ccc(C(=O)Oc2ccc(OCC)cc2)cc1` was tested, and the growth was 96.3%.
In the case of `O=C1c2ccc3c4c(ccc(c24)C(=O)N1CCNCc1ccccc1)C(=O)N(CCNCc1ccccc1)C3=O`, the growth is reported as -47.9% (active).
Work on `CCn1cc(C(=O)O)c(=O)c2cnc(N3CCCC3)nc21` yielded a growth of 99.3%.
Work on `Cc1ccc(-c2nc(/C=C3/C(=O)N(C)c4ccc(F)cc43)c3ccccn23)cc1` yielded a growth of 95.9%.
`COc1ccc(OC)c(/C=C/c2nc(SC)n(-c3ccc(Cl)cc3)n2)c1` showed a growth of 83.3%.
Work on `COc1cccc(-c2cc(-c3cccc(NS(C)(=O)=O)c3)nc(N)c2C#N)c1O` yielded a growth of 46.6%.
With `CC1CN(Cc2ccccc2)C(=O)NC1=O` (stereo not drawn) the growth was 103%.
With `Cc1cn(C2CCCCO2)c(=O)nc1NO` (stereo not drawn) the growth was 110%.

These molecules were tested on SK-MEL-28 melanoma in the same assay as above. Conditions: 10 µM.
`CSc1cc(SC)ncn1` showed a growth of 102%.
`CCOC(=O)CNC(=O)CCCCSc1ncnc2nc[nH]c12` showed a growth of 110%.
`COc1ccc(OC)c(/C=C/c2nc(SCc3ccccc3)n(-c3ccc(Cl)cc3)n2)c1` gave a growth of 71.5%.
`c1ccc(C(NC2CC3CCC2C3)c2ccccc2)cc1` (stereo not drawn) gave a growth of 110%.
For `CN1CCC2(CC1)NC(=O)c1c(c3ccc(Cl)c(Cl)c3n1C)C2C#N` (stereo not drawn), the growth was 70.4%.
In the case of `O=[N+]([O-])c1cccc(N=Cc2ccc3c(c2)OCO3)c1`, the growth is reported as 117%.
Work on `Nc1cc2c(cc1Cl)-c1ccc([N+](=O)[O-])cc1/C2=N\O` yielded a growth of 109%.
For `COc1ccc(OC)c2c1C(=O)CC2C` (stereo not drawn), the growth was 101%.
`N#CSCC1CC(O)(c2ccccc2)CC(c2ccc(Cl)cc2)O1` (stereo not drawn) showed a growth of 72.1%.
Molecule `CCOC(=O)C1CCc2c(ccc3ccccc23)N1CCC#N` (stereo not drawn) has a growth of 91.2%.
`Fc1ccc(-c2nnc(-c3c(-c4ccc(F)cc4)nc4ccccn34)o2)cc1` was tested, and the growth was 85%.
For `O=C1/C(=C/c2ccc(Cl)cc2)SC(=Nc2ccc(Cl)cc2)N1Cc1nc2ccccc2[nH]1`, the growth was 92.6%.
With `CO/N=C(/C(=O)NC1C(=O)N2C(C(=O)O)=C(COC(N)=O)CSC12)c1ccco1` (stereo not drawn) the growth was 114%.
`COc1ccc(C2CC(c3ccc(N(C)C)cc3)=NN2c2ccc(S(N)(=O)=O)cc2)cc1` (stereo not drawn) showed a growth of 86.3%.
For `CN(C)CCNC(=O)c1cccn2c(=O)c3cc4ccccc4cc3nc12`, the growth was -25.8% (active).
`Oc1[nH]c2ccc(Cl)cc2c1/C=c1/ccc2c(c1)N=C(c1cccs1)N=2` showed a growth of 71.1%.
`Nc1ccc2c(c1)Cc1cc(N)c(Br)cc1-2` gave a growth of 115%.
In the case of `Cc1ccc(Nc2nnc(-c3cc(-c4ccncc4)n(-c4ccccc4)n3)s2)cc1`, the growth is reported as 106%.
`O=C(N/N=C\c1cc(Cl)ccc1[N+](=O)[O-])c1ccco1` showed a growth of 110%.
Molecule `COc1ccc2c(c1)sc1nc(-c3ccccc3)c(-c3ccsc3)n12` has a growth of 60.7%.
Work on `O=C(N/N=C/c1ccccc1O)C(O)(c1ccccc1)c1ccccc1` yielded a growth of 69.7%.
Work on `CCCCCCCCCCCCC1C/C=C\CCCC(=O)O1` (stereo not drawn) yielded a growth of 126%.
Work on `O=C(Nc1cccc(Br)c1)c1cc(=O)[nH]c2ccccc12` yielded a growth of 107%.
`CC(C)=CCc1ccc(O)c(=O)cc1C(C)C` showed a growth of 34.5%.
`Cc1occc1-c1nnc(SCC(=O)c2ccc(NC(=O)CC(C)C)cc2)o1` was tested, and the growth was 123%.
Work on `CC(C)=NNc1ncnc2c1ncn2C1OC(CO)C(O)C1O` (stereo not drawn) yielded a growth of 54.7%.
With `CCCCCCCCCCCCCC[n+]1ccc(C(N)=O)cc1` the growth was 43.3%.
`COc1ccc(Cl)cc1C(=O)Nc1nc2ccc(Cl)cc2s1` was tested, and the growth was 105%.
`O=C(CSSCC(=O)c1ccc(Cl)cc1)c1ccc(Cl)cc1` was tested, and the growth was 59.5%.
`O=[P@@]1(c2ccccc2)O[C@H](COCc2ccccc2)[C@@H](OCc2ccccc2)[C@H](OCc2ccccc2)[C@H]1O` gave a growth of 97%.
Work on `Nc1ncn([C@@H]2O[C@H](CO)[C@@H](O)[C@H]2O)c(=O)n1` yielded a growth of 34.8%.
For `CCCCOC(=O)Oc1ccc(C(=O)Oc2ccc(OCC)cc2)cc1`, the growth was 109%.
In the case of `O=C1c2ccc3c4c(ccc(c24)C(=O)N1CCNCc1ccccc1)C(=O)N(CCNCc1ccccc1)C3=O`, the growth is reported as 6% (active).
`CCn1cc(C(=O)O)c(=O)c2cnc(N3CCCC3)nc21` gave a growth of 113%.
`Cc1ccc(-c2nc(/C=C3/C(=O)N(C)c4ccc(F)cc43)c3ccccn23)cc1` gave a growth of 108%.
For `COc1ccc(OC)c(/C=C/c2nc(SC)n(-c3ccc(Cl)cc3)n2)c1`, the growth was 85.1%.
For `COc1cccc(-c2cc(-c3cccc(NS(C)(=O)=O)c3)nc(N)c2C#N)c1O`, the growth was 76.7%.
With `CC1CN(Cc2ccccc2)C(=O)NC1=O` (stereo not drawn) the growth was 114%.
`Cc1cn(C2CCCCO2)c(=O)nc1NO` (stereo not drawn) was tested, and the growth was 116%.
